Source: PubChem BioAssay
An excerpt weighted towards active compounds, which were near 2.9% of everything screened.
MEKK3 PB1 HTS: raises or lowers MEK5 binding to the human MEKK3 PB1 domain | Q99759 | bead-based flow cytometry, Alexa488-MEK5 binding to MEKK3; actives lie on both sides; 0 = blocked by unlabeled MEK5, 100 = vehicle | binding response (% of control), % at 10 µM | actives 1.4% (n = 290,000) | AID 1529;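 active = binding response more than 3 SD above or below the average of its plate-row segment, actives on both sides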;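 note: Alexa488 bead fluorescence after subtracting the streptavidin-only scavenger bead signal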
CRFR2-BP ag: CRF-BP/CRF-R2 complex agonism; HEK293 CRF-R2/CRF-BP, calcium dye fluorescence (FLIPR); percent of saturating CRF peptide response; AID 588473; activation, % at 13.2 µM; actives 0.46% (n = 350,000);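 active = activation of at least 50%, plus an integration ratio under a set limit after plate pattern correction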
ABCB6 inh 2: inhibitors of human ABC transporter ABCB6; K562-ABCB6 porphyrin accumulation, flow cytometry, 1 h; active compounds read low; fluorescence ratio to DMSO, % at 10 µM; actives 0.19% (n = 360,000);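 active = fluorescence ratio to DMSO below 75%, the collection mean minus 3 SD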;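 note: signal is porphyrin accumulated inside mitochondria; lower ratio means ABCB6 inhibition with less porphyrin fluorescence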
Target sequence (Q9NP58 whole entry, looked up): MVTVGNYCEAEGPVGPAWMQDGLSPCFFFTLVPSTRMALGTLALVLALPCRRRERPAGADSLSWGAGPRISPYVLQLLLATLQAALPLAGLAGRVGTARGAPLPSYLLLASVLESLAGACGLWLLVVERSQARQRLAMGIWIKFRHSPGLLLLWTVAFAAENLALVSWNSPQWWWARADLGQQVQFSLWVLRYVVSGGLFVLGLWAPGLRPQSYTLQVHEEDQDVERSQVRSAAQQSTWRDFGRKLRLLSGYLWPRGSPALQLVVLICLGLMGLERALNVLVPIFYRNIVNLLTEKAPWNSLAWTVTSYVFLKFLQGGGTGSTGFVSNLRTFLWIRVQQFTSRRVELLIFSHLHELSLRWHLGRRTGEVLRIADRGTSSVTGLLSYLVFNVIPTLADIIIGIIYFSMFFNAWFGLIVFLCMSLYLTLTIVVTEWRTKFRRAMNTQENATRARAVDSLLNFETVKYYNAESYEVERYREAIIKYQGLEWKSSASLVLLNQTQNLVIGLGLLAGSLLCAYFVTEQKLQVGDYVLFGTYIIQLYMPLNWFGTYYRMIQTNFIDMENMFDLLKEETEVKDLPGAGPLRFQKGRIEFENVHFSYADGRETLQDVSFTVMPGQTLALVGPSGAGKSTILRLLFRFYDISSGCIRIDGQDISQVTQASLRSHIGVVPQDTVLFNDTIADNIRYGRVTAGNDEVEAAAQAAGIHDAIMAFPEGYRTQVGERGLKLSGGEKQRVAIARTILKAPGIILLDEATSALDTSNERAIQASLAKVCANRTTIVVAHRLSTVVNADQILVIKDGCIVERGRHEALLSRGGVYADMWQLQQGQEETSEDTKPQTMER
MEKK2mut PB1 HTS: signal of MEK5 binding to mutant human MEKK2 PB1 domain. bead flow cytometry, Alexa488-MEK5 binding to MEKK2 mutant. percent response, % at 10 µM. actives 0.35% (n = 290,000); in the data active = percent response above about 24%, passing the limit was not always enough
MEKK2wt PB1 HTS: raises or lowers MEK5 binding to wildtype human MEKK2 PB1 domain. actives 1.1% (n = 290,000). binding response (% of control), % at 10 µM. Q9Y2U5. bead flow cytometry, Alexa488-MEK5 binding to MEKK2 WT; actives lie on both sides. AID 1531; in the data active = binding response below about 67% or above about 130%
CRFBP-R2 block: blocks CRF-induced signaling of the CRF-BP/CRF-R2 complex | HEK293 CRF-R2/CRF-BP, CRF-induced calcium fluorescence | inhibition, % at 11.8 µM | actives 0.59% (n = 350,000);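 active = inhibition of the ligand-induced calcium signal above about 50% at the single tested concentration, limit read from the data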
Each line names hits and unclear results; the compound was inactive in the other large screens; [ ] = dose if it differs, or a comment.

O=c1c2ccccc2nc(-c2ccccc2Cl)n1O	none
COc1ccc(N2CCN(C(=O)CCc3nnc4ccc(N5CCOCC5)nn34)CC2)cc1	none
CCOc1ccc(NC(=O)CN2C(=O)NC(C)(c3ccc(OC(F)F)cc3)C2=O)cc1 (stereo not drawn)	CRFR2-BP ag 74
Cc1ccc(S(=O)(=O)NCC(=O)N(CC2CCCO2)C(C(=O)NCC2CCCO2)C(C)C)cc1 (stereo not drawn)	none
CC(C)(C)OC(=O)NCCCCCNC(=O)c1[nH]cnc1C(=O)N[C@@H](CCCCNC(=O)OC(C)(C)C)C(=O)OC(C)(C)C	ABCB6 inh 2 67
CCc1ccc(OCC(=O)NNC(=O)c2cnccn2)c(Br)c1	none
CC(=O)Oc1c(C)cc(Cl)cc1C(=O)Nc1ccc([N+](=O)[O-])cc1Cl	CRFR2-BP ag 83
Cc1ccc(C(=O)NCCNC(=O)CN2CCOCC2)cc1	none (no result: MEKK3 PB1 HTS, MEKK2mut PB1 HTS, MEKK2wt PB1 HTS)
O=C1C2C3C=CC(C3)C2C(=O)N1c1cccc(N2C(=O)C3C4C=CC(C4)C3C2=O)n1 (stereo not drawn)	CRFR2-BP ag 73
Cc1cccc(S(=O)(=O)C(C#N)c2nc3ccccc3nc2N2CCCC2)c1 (stereo not drawn)	CRFR2-BP ag 64.0
O=C1N/C(=N\S(=O)(=O)c2ccccc2)S/C1=C\c1cc([N+](=O)[O-])ccc1O	CRFR2-BP ag 55
CCN(CC)CCCNC(=O)CCC(=O)NNc1nc2ccccc2c2nc(C)nn12	none
COc1ccccc1/C=c1\sc2nc(-c3ccco3)nn2c1=O	none
CCOC(=O)c1c(C)[nH]c(C(C)=NNC(=O)Cn2nc(C)cc2C)c1C	none (no result: MEKK3 PB1 HTS, MEKK2mut PB1 HTS, MEKK2wt PB1 HTS)
CCOC(=O)c1sc(NC(=S)NC(=O)c2ccccc2)nc1C	none
C/C=C/C=C/C(=O)OC(C)C(=O)Nc1cc([N+](=O)[O-])ccc1OC (stereo not drawn)	CRFBP-R2 block 112
COc1ccc(OC)c(/C=N/n2c(-c3n[nH]c4c3CCC4)n[nH]c2=S)c1	none
O=C(Cn1cc(C(F)(F)F)ccc1=O)N1CCc2ccccc2C1	none (no result: MEKK3 PB1 HTS, MEKK2mut PB1 HTS, MEKK2wt PB1 HTS)
COc1cc(OC)cc(C(=O)NCC(=O)OCc2cc(=O)oc3cc(OC)ccc23)c1	CRFBP-R2 block 105
CC1(C)CC(=O)C(C=Nc2ccc(C(=O)c3ccccc3)cc2N=CC2=C(O)CC(C)(C)CC2=O)=C(O)C1	CRFR2-BP ag 105
Cc1nn(-c2ccccc2)c(Cl)c1C(=O)NCC1CCCO1 (stereo not drawn)	none (no result: MEKK3 PB1 HTS, MEKK2mut PB1 HTS, MEKK2wt PB1 HTS)
CN(C)c1ccc(/C=C(/C#N)C(=O)Nc2nc3c(s2)CCN(Cc2ccccc2)C3)cc1	CRFR2-BP ag 158 (no result: MEKK3 PB1 HTS, MEKK2mut PB1 HTS, MEKK2wt PB1 HTS)
Cn1c(=O)n(C)c2cc(S(=O)(=O)Nc3cc(Cl)ccc3O)ccc21	CRFBP-R2 block 103
Cc1ccc(OCC(=O)N2CC(C)CC(C)C2)c([N+](=O)[O-])n1 (stereo not drawn)	none (no result: MEKK3 PB1 HTS, MEKK2mut PB1 HTS, MEKK2wt PB1 HTS)
CCCNS(=O)(=O)c1ccc(Oc2ncc(C(F)(F)F)cc2Cl)cc1	CRFR2-BP ag 81
Cn1c(=O)n(C)c2cc(S(=O)(=O)Nc3ccccc3O)ccc21	none
CSc1ccc(CN(C)C(=O)CNC(=O)c2ccc3c(c2)OCO3)cc1	none (no result: MEKK3 PB1 HTS, MEKK2mut PB1 HTS, MEKK2wt PB1 HTS)
O=[N+]([O-])c1ccc(Sc2ccccc2)nc1	CRFBP-R2 block 54
O=C(Nc1ccccc1C(=O)NC1CC1)c1ccccc1F	none (no result: MEKK3 PB1 HTS, MEKK2mut PB1 HTS, MEKK2wt PB1 HTS)
CCOC(=O)CC1=NN(c2ccccc2)C(=O)/C1=C\c1ccc(OC)cc1OC	none
COc1ccc(C(O)c2nc(-c3ccc(Cl)cc3)cs2)cc1 (stereo not drawn)	none (no result: MEKK3 PB1 HTS, CRFR2-BP ag, MEKK2mut PB1 HTS, MEKK2wt PB1 HTS, CRFBP-R2 block)
CCN(CC)c1ccc(C(=C2C=CC(=[N+](CC)CC)C=C2)c2ccccc2)cc1	CRFR2-BP ag 91 (no result: MEKK3 PB1 HTS, MEKK2mut PB1 HTS, MEKK2wt PB1 HTS)
O=C(Nc1nc2c(s1)CN(Cc1ccccc1)CC2)c1cccc(S(=O)(=O)N2CCc3ccccc32)c1	CRFR2-BP ag 93.5
CCCCn1c(NC(=O)c2ccc(Br)o2)c(S(=O)(=O)c2ccccc2)c2nc3ccccc3nc21	CRFBP-R2 block 78
O=C(Nc1ccccc1Oc1cccnc1)C1CCCN(Cc2ccccc2O)C1 (stereo not drawn)	CRFBP-R2 block 99
CN(C)C(=O)C1CC(=O)OC12CCCCC2 (stereo not drawn)	CRFBP-R2 block 114
CCCCOc1ccc(C(=O)NCC(=O)NC(C)CCc2ccccc2)cc1 (stereo not drawn)	none
O=C(CCc1c[nH]c2ccccc12)N=Nc1c(O)[nH]c2ccccc12	none
Cc1ccccc1-n1c(SCc2c(C)noc2C)nnc1-c1ccncc1	none
O=C1Nc2cc(C(=O)NCCCN3CCCC3)ccc2S/C1=C\c1ccccc1	MEKK2wt PB1 HTS 153
Cc1nc2nc(SCC(=O)c3cccc([N+](=O)[O-])c3)[nH]c2cc1Br	CRFBP-R2 block 67
CCN(CC)C(=O)[C@H]1C[C@H](CC(=O)NC/C=C(\C)CCC=C(C)C)C(=O)N2CCc3c([nH]c4ccc(Cl)cc34)[C@]12C	CRFBP-R2 block 75 (no result: MEKK3 PB1 HTS, MEKK2mut PB1 HTS, MEKK2wt PB1 HTS)
CCOC(=O)C1CCCCN1Cc1ccc(-c2ccccc2)cc1 (stereo not drawn)	none
NC(=O)C1CCN(CC(=O)Nc2ccc(S(=O)(=O)N3CCOCC3)cc2)CC1	none
CCN(C(=O)COC(=O)/C=C/c1c(C)nn(-c2ccccc2)c1C)C1CCS(=O)(=O)C1 (stereo not drawn)	none
CC(C)OCCCNC(=O)Nc1cccc2ccccc12	none
COc1ccc(N(CC(=O)N/N=C/c2ccc3c(c2)OCO3)S(=O)(=O)c2ccc(NC(C)=O)cc2)cc1	CRFBP-R2 block 54
CC(=O)N1CCc2cc(S(=O)(=O)CCC(=O)NCCc3ccc(Cl)cc3)ccc21	none
CN(/N=C/c1ccncc1)C1=NCCN1	none
COc1ccc(CCC(=O)NCCOc2ccccc2Cl)cc1	none (no result: MEKK3 PB1 HTS, MEKK2mut PB1 HTS, MEKK2wt PB1 HTS)
Cc1cccc(C)c1NC(=O)C1c2cccc[n+]2CC(=O)N1Cc1ccc2c(c1)OCO2 (stereo not drawn)	MEKK2wt PB1 HTS 50
COc1cc(/C=N/Nc2cccc(C)c2)ccc1OC(=O)c1ccco1	none
N#Cc1ccc(OCC(=O)NNC(=S)NC2CCCCC2)cc1	none (no result: MEKK3 PB1 HTS, MEKK2mut PB1 HTS, MEKK2wt PB1 HTS)
CC(C)c1nc(CNC(=O)c2cc(COc3c(F)cccc3F)on2)cs1	none
